Screens as filed in PubChem.
Only some compounds are listed: those with a hit (about 2.3% of all), similar ones and a draw of the others.
MEKK2wt PB1 HTS = modulators of MEK5 binding to wildtype MEKK2, primary screen, biochemical, multiplex bead flow cytometry, Alexa488-MEK5. Alexa488-MEK5 binding to MEKK2 WT; actives lie on both sides. binding response (% of control), % at 10 µM. 1.1% of 290,000 active; in the data active = binding response below about 67% or above about 130%
MEKK2 mut-MEK5 = MEK5 binding signal on mutant MEKK2 PB1, primary screen, biochemical, multiplex bead flow cytometry, Alexa488-MEK5; Alexa488-MEK5 binding to MEKK2 mutant; percent response, % at 10 µM; 0.35% of 290,000 active; in the data active = percent response above about 24%, passing the limit was not always enough
UBC13 polyUb = UBC13 polyubiquitin chain formation inhibitors, primary screen, biochemical, TR-FRET, uHTS. Ubiquitin-conjugating enzyme E2 N (Homo sapiens), P61088. 0.47% of 330,000 active. inhibition, % at 20 µM; in the data active = inhibition above about 45%, passing the limit was not always enough
Target sequence (P61088 whole entry, looked up): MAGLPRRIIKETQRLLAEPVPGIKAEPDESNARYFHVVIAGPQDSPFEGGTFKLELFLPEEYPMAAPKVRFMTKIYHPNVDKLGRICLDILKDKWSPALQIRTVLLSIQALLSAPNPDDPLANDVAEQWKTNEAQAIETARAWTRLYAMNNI
MEKK3 PB1 HTS = modulators of MEKK3-MEK5 PB1 binding, primary screen, biochemical, wildtype MEKK3, multiplex bead flow cytometry, Alexa488-MEK5; Mitogen-activated protein kinase kinase kinase 3 (Homo sapiens), Q99759; bead-based flow cytometry, Alexa488-MEK5 binding to MEKK3; actives lie on both sides; 0 = blocked by unlabeled MEK5, 100 = vehicle; binding response (% of control), % at 10 µM; 1.4% of 290,000 active;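 active = binding response more than 3 SD above or below the average of its plate-row segment, actives on both sides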;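 note: Alexa488 bead fluorescence after subtracting the streptavidin-only scavenger bead signal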
MEKK2wt confirm = modulators of MEK5 binding to wildtype MEKK2, confirmation, biochemical, single concentration, multiplex bead flow cytometry; shares compounds with MEKK3 PB1 HTS; Alexa488-MEK5 binding to MEKK2 WT; actives lie on both sides; binding response (% of control), % at 10 µM; AID 1892, 2009; 2.4% of 5,900 active; in the data active = binding response below about 16% or above about 210%; inactive = in between
MEKK2mut-MEK5 = mutant MEKK2 PB1-MEK5 binding signal retest – biochemical, single concentration, multiplex bead flow cytometry, confirmation. Alexa488-MEK5 binding to MEKK2 mutant. shares compounds with MEKK3 PB1 HTS. 2% of 5,900 active. percent response, % at 10 µM; in the data active = percent response mostly above about 71%, no sharp cut-off; inactive = mostly below about 38%;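 note: higher means compound restores mutant binding toward wildtype level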
MEKK3 confirm = MEKK3 wild-type PB1 binding to MEK5, inhibitors, confirmation, biochemical, bead multiplex flow cytometry, single concentration, wildtype; shares compounds with MEKK3 PB1 HTS; Alexa488-MEK5 binding to MEKK3; hits give low values; binding response (% of control), % at 10 µM; 1.8% of 5,900 active; AID 1894, 2009;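 active = binding response below 72% of control, or above a set upper limit, though filed actives all read lower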;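 note: 100% = DMSO only wells and 0% = binding blocked by excess unlabeled MEK5; lower values mean stronger disruption of MEK5 binding to MEKK3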
An asterisk follows results filed as active; u = inconclusive; x = not tested or not shown; [ ] = dose if it differs, or a comment.

SMILES	MEKK2wt PB1 HTS	MEKK2 mut-MEK5	UBC13 polyUb	MEKK3 PB1 HTS	MEKK2wt confirm	MEKK2mut-MEK5	MEKK3 confirm
Cc1ccc(C(=O)N(Cc2nc3ccccc3c(=O)[nH]2)C2CCCC2)cc1	93	-1	9	96	x	x	x
Cc1cc(C(=O)OCC(=O)NCc2ccco2)c(C)o1	109	-1	-4	108	x	x	x
Cc1nc2c3cc(F)ccc3n(CCN3CCCCC3)c2s1	112	7	5	102	x	x	x
COCCn1c(C)cc(C(=O)CN2C(=O)NC3(CCCCCC3)C2=O)c1C	x	x	5	x	x	x	x
COc1ccc(C(=O)NC(=S)NCc2ccco2)cc1Br	101	0	-8	99	x	x	x
COC(=O)C(C)Sc1nc2c(c(=O)n(C)c(=O)n2C)n1CCC(C)C (configuration not stated)	97	-5	-12	99	x	x	x
COc1cc(O)c(C(CCN2CCCC2)c2ccc(N(C)C)cc2)c(OC)c1 (configuration not stated)	153*	8	12	119	129	37	106
Clc1ccc(CN2CCCCCC2)cc1	109	4	3	103	x	x	x
CC1CCN(CCCNC(=O)c2ccc(Cn3c(=S)[nH]c4ccc(Br)cc4c3=O)cc2)CC1	166*	38	u	103	190	50	108
COc1cc2c(cc1NC(=S)Nc1cccc3ccccc13)oc1ccccc12	92	-3	-15	99	x	x	x
CCCCNC(=S)N(C)/N=C/c1ccc(OCC(=O)Nc2c(C)cc(C)cc2C)c(OC)c1	98	-1	4	129*	107	0	104
COc1ccc(CNC(=O)COC(=O)CN2C(=O)C3CC=CCC3C2=O)cc1 (configuration not stated)	x	x	-1	x	x	x	x
COC(=O)c1ccc(/C=C/C(=O)OCC(=O)c2ccc[nH]2)cc1	x	x	1	x	x	x	x
O=C1OC(/C(=C\Nc2cc(Cl)ccc2O)[N+](=O)[O-])c2ccccc21 (configuration not stated)	52	-17	-76	38*[inhibitor]	100	-1	103
COc1cc(CNCCc2ccc(S(N)(=O)=O)cc2)ccc1OCc1ccc(Cl)cc1	232*	71*	37	105	150	20	108
CCOc1cc(/C=N/N=C(N)N)ccc1OCc1ccc(Cl)cc1	149*	6	x	104	202	63	109
Cn1cccc1CC(=O)NNC(=O)Nc1ccc(F)cc1	109	-1	-7	147*	106	10	105
Cc1cccc(/C=N/N(CCO)C2=NS(=O)(=O)c3ccccc32)c1	117	1	-11	138*	107	11	103
CC(C)C(OC(=O)c1cc2sccc2n1C)C(=O)NCC1CCCO1 (configuration not stated)	-2.0*[inhibitor]	-26	4	1.0*[inhibitor]	97	-9	98
Cc1occc1-c1nnc(SCC(=O)c2ccc(F)cc2)o1	56	-16	2	48*[inhibitor]	103	1	105
COc1cccc(CC2(CO)CCCN(Cc3[nH]c4ccc(C)cc4c3C)C2)c1 (configuration not stated)	157*	46	23	105	140	24	103
CCOn1c(=O)c(-c2cccs2)[n+]([O-])c2ccccc21	94	0	0	96	x	x	x
CCOc1ccc(CN(C)CC(=O)NNC(=O)c2ccc(Cl)cc2)cc1OC	98	-1	-9	128*	100	-7	97
CCOC(=O)C1CCN(S(=O)(=O)c2ccc(OC)c(Cl)c2Cl)CC1	88	-5	9	82*[inhibitor]	103	2	102
